55 compounds from article PMC4336329 (PLoS ONE, 2015) can be followed below.

The whole screen tested about 310,000 compounds, of which about 14,000 (4.5%) showed an effect of 50% or more. The effect is printed as a negative number. The sample as a whole holds a higher share of strong results than the screen did.
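Also: peak tail current of the secondary pulse compared with the same well before compound.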

Sequence of human ether-à-go-go-related gene (hERG) potassium channel (Q12809 whole entry, looked up): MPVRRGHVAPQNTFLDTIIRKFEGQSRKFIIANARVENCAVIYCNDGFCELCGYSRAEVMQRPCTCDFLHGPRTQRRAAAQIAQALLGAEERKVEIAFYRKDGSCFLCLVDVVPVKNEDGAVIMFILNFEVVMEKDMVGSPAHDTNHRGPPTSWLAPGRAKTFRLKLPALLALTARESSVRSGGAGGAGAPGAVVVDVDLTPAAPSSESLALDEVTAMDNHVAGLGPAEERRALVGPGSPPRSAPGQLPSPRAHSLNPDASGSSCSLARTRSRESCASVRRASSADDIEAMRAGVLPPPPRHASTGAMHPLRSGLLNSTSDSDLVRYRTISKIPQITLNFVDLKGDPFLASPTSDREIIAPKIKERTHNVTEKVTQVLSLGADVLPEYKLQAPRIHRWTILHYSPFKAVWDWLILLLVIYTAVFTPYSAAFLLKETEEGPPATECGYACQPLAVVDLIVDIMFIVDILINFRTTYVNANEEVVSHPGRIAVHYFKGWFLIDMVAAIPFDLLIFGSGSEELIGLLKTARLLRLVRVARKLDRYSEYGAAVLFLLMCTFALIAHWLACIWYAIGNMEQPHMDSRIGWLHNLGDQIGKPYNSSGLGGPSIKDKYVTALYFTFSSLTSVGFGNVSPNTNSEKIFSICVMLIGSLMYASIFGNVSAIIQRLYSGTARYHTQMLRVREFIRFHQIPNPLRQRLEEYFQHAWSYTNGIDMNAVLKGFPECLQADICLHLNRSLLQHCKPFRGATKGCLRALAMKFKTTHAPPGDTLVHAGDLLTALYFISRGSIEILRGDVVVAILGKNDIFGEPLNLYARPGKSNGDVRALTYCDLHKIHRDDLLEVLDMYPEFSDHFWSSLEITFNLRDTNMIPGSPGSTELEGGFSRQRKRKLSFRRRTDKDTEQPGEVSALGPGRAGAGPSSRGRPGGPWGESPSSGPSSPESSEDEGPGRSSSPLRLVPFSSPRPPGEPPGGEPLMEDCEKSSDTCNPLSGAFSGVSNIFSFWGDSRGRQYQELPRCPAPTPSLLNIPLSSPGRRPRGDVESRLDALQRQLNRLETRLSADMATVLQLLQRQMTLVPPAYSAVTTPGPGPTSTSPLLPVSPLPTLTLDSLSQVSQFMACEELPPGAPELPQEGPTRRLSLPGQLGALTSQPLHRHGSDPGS

This test concerns the target human ether-à-go-go-related gene (hERG) potassium channel (human, UniProt Q12809). The test is described as follows: primary screen, population patch clamp on CHO cells stably expressing hERG; higher = less effect of the substance. The procedure: Briefly, Chinese hamster ovary (CHO) cells stably expressing the hERG channel were dislodged from tissue culture flasks and dispensed into PPC plates. […] During the recording, background leak currents were estimated by a 100 ms step to -80 mV from an initial holding potential of -70 mV and subtracted from the subsequent current measurement. The campaign was conducted in two phases using slight differences in recording protocol. In the first phase, the initial voltage pulse used a 100 ms step to -30 mV from a holding potential of -70 mV, a 2 s conditioning step to +25 mV, and a 2 s test step to -30 mV. During the second phase of the screen, the potential during the conditioning step was raised to +45 mV. In both phases of the campaign, a secondary voltage pulse was applied using the same parameters as the second phase initial pulse. The initial and secondary pulses were applied in the absence of compound, and upon application of 1 μM and 10 μM test concentrations. […]
In the case of `CCOC(=O)N1CCN(C(=O)COc2cccc3c2CCN(Cc2ccccc2C)C3=O)CC1`, the “hERG current change (%, negative = inhibition) at 10uM” value was -40.7%. As for `O=C(c1ccc2c(=O)n3c(nc2c1)CCCCC3)N1CCN(c2ccc(Cl)cc2)CC1`, the “hERG current change (%, negative = inhibition) at 10uM” value is reported as -48%. In the case of `Cc1c(CNCCC2=CCCCC2)c(C(=O)O)c(C)n1Cc1ccccc1`, the “hERG current change (%, negative = inhibition) at 10uM” value stood at -13.3%. Under `Cc1cc(Br)ccc1OCC(=O)N1CCCCCC1` stands -12.1%. In the case of `CCCNC(=O)/C(C#N)=C1\N=C(NC(=O)c2ccco2)c2ccccc21`, the “hERG current change (%, negative = inhibition) at 10uM” value is recorded as -44.6%. As for `FC(F)Oc1ccc(NC(=S)NCc2cccnc2)cc1`, the “hERG current change (%, negative = inhibition) at 10uM” value was -2.69%. Regarding `Cc1ccc(-c2c(C(=O)N(C)Cc3ccccc3)oc(=O)c3ccccc23)cc1`, the “hERG current change (%, negative = inhibition) at 10uM” value is listed as -52.5%. As for `CC1CC(OC(=O)c2ccccc2)CC(C)N1C.Cl` (stereo not shown), the “hERG current change (%, negative = inhibition) at 10uM” value is reported as -5.09%.

In the case of `CCOc1ccc(C2CC(=O)N(Nc3ccc([N+](=O)[O-])cc3[N+](=O)[O-])C2=O)cc1` (stereo not shown), the “hERG current change (%, negative = inhibition) at 10uM” value is -51.7%. With `Cc1cccc(C)c1NC(=O)CN(C)CC(=O)N(C)CC(=O)Nc1ccccc1Br`, the “hERG current change (%, negative = inhibition) at 10uM” value is 14%. Under `CCCSC1=C(C#N)C(c2cccs2)CC(=O)N1` (stereo not shown) stands 3.24%; under `O=C(CN1CCOCC1)Nc1ncc(Br)cc1Br`, -20.3%; under `O=C(Cn1c(=O)c2cccn2c2ccccc21)NCCCN1CCCCC1`, 3.5%. For the compound `CCCc1cc(=O)oc2cc(C)cc(OCC(=O)NCCCN3CCOCC3)c12`, the “hERG current change (%, negative = inhibition) at 10uM” value was -7.61%. Regarding `O=C(Nc1ccncc1)c1cccc(S(=O)(=O)N2CCN(c3ccc(F)cc3)CC2)c1`, the “hERG current change (%, negative = inhibition) at 10uM” value is -82.9%. `CCOC(=O)c1sc2nc(C)nc(Nc3ccc(OC)cc3)c2c1C`: the “hERG current change (%, negative = inhibition) at 10uM” value was 24.1%.

Take `CC(C)n1nc(C(=O)N2CCN(S(=O)(=O)c3cccs3)CC2)c2ccccc2c1=O`: the “hERG current change (%, negative = inhibition) at 10uM” value is -28.7%.

In the case of `COc1ccc(Nc2cc(C)c3ccccc3n2)cc1`, the “hERG current change (%, negative = inhibition) at 10uM” value is listed as 4.57%. For `COc1ccc2c(=O)c3c(=O)n(Cc4ccco4)c(-c4ccc(C)cc4)nc3oc2c1`, the “hERG current change (%, negative = inhibition) at 10uM” value is listed as -53.3%. Under `Nc1ccc2oc3ccc(N)cc3c(=O)c2c1` stands 13.8%; under `CSc1ccc(-c2nc(CN3CCCCC3c3cccnc3)c(C)o2)cc1` (stereo not shown), -19.8%. In the case of `CC1CN(C(=O)CN2C(=O)c3ccccc3C2=O)CC(C)O1` (stereo not shown), the “hERG current change (%, negative = inhibition) at 10uM” value is 6.42%.

Turning to `O=C(Nc1cc(C(F)(F)F)ccc1N1CCOCC1)c1ccccc1`, the “hERG current change (%, negative = inhibition) at 10uM” value is given as 12.6%.

As for `CCOC(=O)c1c(CSc2ccccc2)oc2ccc(O)cc12`, the “hERG current change (%, negative = inhibition) at 10uM” value is reported as 3.91%.

Turning to `CN(C)S(=O)(=O)c1ccc2c(c1)c(=O)c(C(=O)NCCCN1CCCCCC1)cn2C`, the “hERG current change (%, negative = inhibition) at 10uM” value stood at -4.72%.

As for `COC(=O)Cc1ccc(NC(=S)N2CCCC(CO)C2)cc1` (stereo not shown), the “hERG current change (%, negative = inhibition) at 10uM” value was -63.2%. Under `COc1ccccc1N=Nc1c(O)[nH]c2ccc(Br)cc12` stands 14.2%; under `COC(=O)c1c(NC(=O)C2CCCCC2)sc2c1CCN(C(C)C)C2.Cl`, -16.5%. Turning to `Cc1ccc(/C=N/NC(=O)c2cc3c(ccc4ccccc43)o2)cc1[N+](=O)[O-]`, the “hERG current change (%, negative = inhibition) at 10uM” value was determined as 3.49%. `CCOC(=O)C1(CC2CCCCO2)CCN(Cc2nc(C(C)C)cs2)CC1` (stereo not shown): the “hERG current change (%, negative = inhibition) at 10uM” value is on record as -5.24%.

Turning to `O=C(CCn1c(=O)oc2ccccc21)Nc1cccc(Cl)c1`, the “hERG current change (%, negative = inhibition) at 10uM” value is -2.8%. On to `CCOc1cccc(CN(C)CC2CCCN(CCc3ccc(Cl)cc3)C2)c1O` (stereo not shown), for which the “hERG current change (%, negative = inhibition) at 10uM” value is listed as -69.7%. `CC1(c2ccc3c(c2)OCCCO3)NC(=O)N(CC(=O)NCCc2ccccc2)C1=O` (stereo not shown): the “hERG current change (%, negative = inhibition) at 10uM” value is reported as -7.38%. As to `O=[N+]([O-])c1cccc(-n2nncc2-c2ccccc2)c1`, the “hERG current change (%, negative = inhibition) at 10uM” value came to -1.23%. `C=CCn1c(O)c(C=Nc2c(C)n(C)n(-c3ccccc3)c2=O)c(=O)[nH]c1=O`: the “hERG current change (%, negative = inhibition) at 10uM” value is reported as -81.6%. Consider `COc1ccc(C(=O)N2CCN(S(=O)(=O)c3ccc(F)cc3)CC2)cc1OC`, for which the “hERG current change (%, negative = inhibition) at 10uM” value came to 10.9%. Take `O=C(N/N=C/c1cc([N+](=O)[O-])ccc1O)Nc1ccccc1`: the “hERG current change (%, negative = inhibition) at 10uM” value was 18.2%. Under `COc1ccc(-c2nc(CS(=O)CC(=O)NC(C)CCc3ccccc3)c(C)o2)cc1OC` (stereo not shown) stands -16.8%. In the case of `Cc1cc2[nH]c3c(c[n+](C)c4ccccc34)c2cc1C.[I-]`, the “hERG current change (%, negative = inhibition) at 10uM” value is reported as -77.8%.

Consider `COc1cc2c(cc1NC(=O)CCC(=O)O)oc1ccccc12`, for which the “hERG current change (%, negative = inhibition) at 10uM” value is given as 18.5%.

In the case of `Cc1ccc(NC(=O)CSc2nc(=O)n(CCCN3CCOCC3)c3c2CCCC3)cc1F`, the “hERG current change (%, negative = inhibition) at 10uM” value is recorded as -50.2%. Take `CCCn1nc(C(=O)NCc2ccc3c(c2)OCO3)c2ccccc2c1=O`: the “hERG current change (%, negative = inhibition) at 10uM” value is 1.89%. Regarding `COc1cccc(CN2CCN(C(=O)c3ccc(-c4ccccc4)cc3)CC2)c1OC.O=C(O)C(=O)O`, the “hERG current change (%, negative = inhibition) at 10uM” value turned out to be -5.41%. Turning to `Cn1c(=O)c2c(nc(N3CCN(C(=O)c4ccco4)CC3)n2CCSc2ncccn2)n(C)c1=O`, the “hERG current change (%, negative = inhibition) at 10uM” value is on record as -57.4%. Next, `CN(C)C1=NC[C@H](Cc2ccccc2)N1CCC1CCCC1`: -43.5%. Under `CCCN1CCN(c2ccc(S(N)(=O)=O)cc2[N+](=O)[O-])CC1` stands -31.4%; under `O=c1nc2ccc(Cl)cn2c2ccc(S(=O)(=O)N3CCCCC3)cc12`, -0.392%; under `COc1cc(/C=N/NC(=O)Cc2ccccc2)cc(OC)c1OC`, 8.74%. Turning to `CN(CCc1ccccn1)C(=O)Nc1ccc(C(C)(C)C)cc1`, the “hERG current change (%, negative = inhibition) at 10uM” value is -19.3%. With `O=C(Cn1cnc2c(nnn2Cc2ccc(F)cc2)c1=O)NCc1ccc2c(c1)OCO2`, the “hERG current change (%, negative = inhibition) at 10uM” value was -17.2%. Consider `Cc1[nH]c(-c2ccc(F)cc2)cc1C(=O)N1CCN(c2ccccc2F)CC1`, for which the “hERG current change (%, negative = inhibition) at 10uM” value is -70.3%. Regarding `O=C(Nc1ccccc1Oc1cccnc1)C1CCCN(Cc2cccc(Cl)c2)C1` (stereo not shown), the “hERG current change (%, negative = inhibition) at 10uM” value is recorded as -30.2%. On to `CCC1CCc2sc(C(=O)NCC(c3ccc(OC)cc3)N3CCCC3)cc2C1` (stereo not shown), for which the “hERG current change (%, negative = inhibition) at 10uM” value is listed as -71%. Turning to `Cc1ccc(-c2ccc(=O)n(Cc3c(F)cccc3Cl)n2)cc1`, the “hERG current change (%, negative = inhibition) at 10uM” value is on record as 9.18%.

Turning to `CN(Cc1ccccc1)c1nc2c(c(=O)n(C)c(=O)n2C)n1CCSc1ncccn1`, the “hERG current change (%, negative = inhibition) at 10uM” value is -13.7%.
